LmPK inh: LmPK (Leishmania mexicana) enzyme inhibition | Q27686 | purified LmPK, Kinase-Glo ATP luminescence, 1 h | Potency, µM (highest dose often 57.5 µM), without a hit: at the highest dose activity change, negative = inhibition, actives largely listed as inhibitors | 290,000 tested, 0.37% active; also: potency is read from the fitted curve at half-maximal effect
Target sequence (Q27686 whole entry, looked up): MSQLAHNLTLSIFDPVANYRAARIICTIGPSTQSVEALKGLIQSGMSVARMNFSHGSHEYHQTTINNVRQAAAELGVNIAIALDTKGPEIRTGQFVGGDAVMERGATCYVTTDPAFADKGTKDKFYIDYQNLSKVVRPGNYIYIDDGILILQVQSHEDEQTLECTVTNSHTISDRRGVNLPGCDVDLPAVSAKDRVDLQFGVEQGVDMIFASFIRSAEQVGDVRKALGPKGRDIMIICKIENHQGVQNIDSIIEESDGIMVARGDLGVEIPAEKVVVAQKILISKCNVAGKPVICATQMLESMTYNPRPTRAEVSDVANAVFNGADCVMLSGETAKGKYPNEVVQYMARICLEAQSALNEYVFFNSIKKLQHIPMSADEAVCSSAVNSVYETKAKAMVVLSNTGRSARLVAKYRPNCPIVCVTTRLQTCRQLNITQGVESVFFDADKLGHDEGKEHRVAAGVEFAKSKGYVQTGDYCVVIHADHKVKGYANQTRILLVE
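Purified LmPK (0.1 nM) with 0.5 mM PEP and 0.1 mM ADP in imidazole buffer pH 7.2 with MgCl2/KCl, 1 h at room temperature. ATP formed was read by luciferase luminescence and normalized to no-enzyme and uninhibited controls.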
Vaccinia mCherry: vaccinia inhibition (mCherry reporter). Vaccinia virus mCherry reporter infection, fluorescence. Potency, µM (titrated, usually from 36.5 µM), inactives show at the top dose activity change, negative = inhibition, hits mostly inhibitors. 310,000 tested, 0.63% active; calls by dose curve; tested in A549 cells; also: potency is read from the fitted curve at half-maximal effect; nearly all actives have a fitted effect of over 35% in size
Vaccinia Venus: vaccinia inhibition (Venus reporter) | 330,000 tested, 0.46% active | Potency, µM (doses to about 36.5 µM), without a hit: at the highest dose activity change, negative = inhibition, usual class: inhibitors | Vaccinia virus Venus reporter expression, fluorescence; calls by dose curve; tested in A549 cells; also: potency is read from the fitted curve at half-maximal effect; nearly all actives have a fitted effect of over 30% in size
HCMV antiviral: human cytomegalovirus inhibition; HFF cells, HCMV-luciferase reporter, 72 h; stronger effect = lower value; activity change, negative = inhibition, % at 57.5 µM; 410,000 tested, 4.5% active; in the data active = activity change below about -60%; inconclusive = no clear call, values can overlap the other calls; inactive = above about -39%
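Two compound doses tested in HFFs infected with HCMV-luciferase, MOI 1 PFU/cell, 72 h at 37C. Lysate luminescence read with OneGlo; data normalized against buffer-only and 10uM Salinomycin inhibitor controls.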
TbPYK inhibitor: blocks Trypanosoma brucei pyruvate kinase. Q57TT1. TbPYK enzyme, Kinase-Glo Plus ATP luminescence, 45 min. Potency, µM (doses to about 76.8 µM), for the others: at the top dose activity, negative = inhibition, hits mostly inhibitors. 410,000 tested, 0.12% active; also: potency is read from the fitted curve at half-maximal effect; nearly all actives have a fitted effect of over 50% in size
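Glycolytic pyruvate kinase of T. brucei was incubated with substrate, test compound and 130 uM ADP for 45 minutes at room temperature. Luminescent Kinase-Glo Plus signal was measured after 10 minutes.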
Starred values were filed as active, the others as inactive; i = inactive; ? = inconclusive; nt = not tested or not shown; ! = not confirmed by another sample; [ ] = remark or other dose. Sampled rows, rich in hits. Any-hit rate of the full collection: about 5%. Unless noted, calls follow the shape of the dose curve; as a rule, active = well fitted curve in the direction sought with a large enough effect; inconclusive = small, poorly fitted or top-dose-only effect, or another doubt; inactive = no such curve, though single readings can be large; an effect the other way counts as inactive or inconclusive. % is scaled to controls: 0 for no effect and ±100 for the full control effect.

SMILES	LmPK inh	Vaccinia mCherry	Vaccinia Venus	HCMV antiviral	TbPYK inhibitor
O=C(c1cccc(S(=O)(=O)N2CCCCC2)c1)N1CCCCC1	1%	nt	nt	30	8%
Cc1nn(-c2ccccc2)c(Cl)c1C(=O)NCC(C)c1ccccc1 (stereo unspecified)	2%	3%	-8%	56	-8%
CC(C)[C@@H](C(=O)NC1CCN(Cc2ccccc2)CC1)N1C(=O)N2CCc3c([nH]c4ccccc34)[C@@]2(C)C1=O	1%	-21%	-20%	-65*	2%
O=C1C(=O)N(C2CCN(S(=O)(=O)c3ccc(F)cc3)CC2)CCN1Cc1ccccc1	nt	-7%	-7%	11	2%
Cc1ccc(S(=O)(=O)c2c(C)nn(C(C)(C)C)c2OC(=O)c2cccs2)cc1	5%	nt	?	-25	-6%
O=C(O)c1cccc(NC(=S)NC(=O)C(c2ccccc2)c2ccccc2)c1	-3%	-12%	0%	-1	0%
Cc1ccc(C(=O)CSc2ncnc3ccccc23)o1	?	?	?	-60*	-15%
O=C(Nc1cccnc1)c1ccc(S(=O)(=O)c2ccccc2)cc1	2%	i	-15%	?	7%
CS(=O)(=O)c1nc(-c2ccc(Br)cc2)cc(-c2ccccc2)c1C#N	3%	nt	nt	-99*	1%
Cc1cccc(-n2ncc3c(N4CCOCC4)ncnc32)c1	25µM*	-3%	-23%	30	-14%
CCN1CCC(N(Cc2ccc3c(c2)OCO3)C(=O)Nc2ccccc2OC)CC1	nt	-12%	-9%	-5	0%
CCc1ccc(S(=O)(=O)Nc2c(C)nn(C)c2C)cc1	-1%	nt	nt	-69*	-6%
COc1ccc(CCNC(=O)CNC(=O)c2ccc3c(c2)OCO3)cc1OC	-2%	?	-12%	57	-18%
Cc1ccc(Nc2nccc(N(C)c3ccc4c(C)n(C)nc4c3)n2)cc1S(N)(=O)=O	nt	nt	nt	-84*	-5%
Cc1ccc(OCCCCn2c(CO)nc3ccccc32)cc1	3%	-10%	-15%	-65*	3%
CCCc1cc(-c2n[nH]c(C(=O)OCC)c2-c2cscn2)c(O)cc1O	1%	nt	nt	-87*	5%
COc1ccc(CNCc2c(C(=O)O)n(Cc3ccc(F)cc3)c3cc(C)ccc23)cc1OC	nt	-12%	-18%	-68*	5%
CCOCCCNC(=O)C1CCC(CNS(=O)(=O)c2ccc(Cl)cc2)CC1 (stereo unspecified)	8%	-11%	-13%	36	10%
Cc1ccc2c(c1)C(N1CCCC1=O)CC(c1ccco1)N2 (stereo unspecified)	11µM*	-25%	-22%	64	?
CCC1=C(c2ccc(C)cc2)S(=O)(=O)N=C1N1CCC(C(=O)NCCc2ccc(Cl)cc2)CC1	nt	-24%	?	-87*	-1%
CCOC(=O)CSc1nc2sc3c(c2c(=O)[nH]1)CCCC3	0%	-1%	-8%	8	1%
CCCCCOc1ccc(Br)cc1/C(C)=N/NC1=NCCN1	-1%	?	13µM*	-92*	3%
COc1cccc(CC(=O)Nc2ccc(-c3nc4ccccc4s3)cc2)c1	nt	-9%	-6%	71	3%
O=C(C1CC(c2ccc(F)cc2)=NO1)N1CCCc2ccccc21 (stereo unspecified)	6%	-18%	-20%	9	-2%
COc1ccc(S(=O)(=O)N=C2C=C(C)C(=O)C(C)=C2)cc1	-7%	nt	nt	26	-4%
SMILES	LmPK inh	Vaccinia mCherry	Vaccinia Venus	HCMV antiviral	TbPYK inhibitor
CC1CCN(S(=O)(=O)c2ccc(NC(=O)Cn3nnc(-c4ccccc4)n3)cc2)CC1	3%	nt	nt	-27	7%
Cc1ccc(C)n1NC(=O)c1cccs1	1%	nt	-18%	20	0%
CCn1c(SCC(=O)Nc2ccccc2N2CCCCC2)nc2c1c(=O)n(C)c(=O)n2C	2%	-4%	-14%	-69*	-15%
COC(=O)c1ccc(/C=N\N2CCN(c3ccccc3)CC2)cc1	3%	nt	nt	133	-3%
Cc1c(NC(=S)NC(=O)CSc2ccc(Cl)cc2)cccc1C(=O)O	7%	-2%	-10%	18	0%
Cc1ccc(NS(=O)(=O)c2ccc3c(c2)CCN3C(=O)C2CC2)c(C)c1	nt	-7%	0%	-12	-2%
CS(=O)(=O)NCCCNc1ccc(C(F)(F)F)cc1[N+](=O)[O-]	0%	nt	nt	6	10%
CCc1cccc(NC(=O)CCS(=O)(=O)c2cc(Br)cc3c2N(C(C)=O)CC3)c1	nt	-7%	-8%	-8	5%
CCc1ccc(N2C(=O)C3C(C2=O)N2CCCN2C3c2ccccc2)cc1 (stereo unspecified)	-4%	i	-7%	-11	10%
Cc1ccc(O)c(NC2=C(Cl)C(=O)N(Cc3ccccc3)C2=O)c1	-9%	?	-19%	-2	35µM*
CCCC(=O)N1CCN(c2ccc(NC(=O)c3ccc([N+](=O)[O-])o3)cc2Cl)CC1	-5%	10µM*	?	-109*	1%
COc1ccc(CNC(=O)c2ccc3c(Cl)c4c(nc3c2)CCCC4)c(OC)c1	nt	-22%	-12%	?	0%
CN(C1=C(NC(=O)c2ccccc2)C(=O)c2ccccc2C1=O)C1CCS(=O)(=O)C1 (stereo unspecified)	-8%	nt	nt	-99*	-28%
O=C(NCc1ccc2c(c1)CCN2C(=O)c1ccccc1)Nc1cccc(C(F)(F)F)c1	nt	?	?	-97*	11%
CC1(C)CC(=O)C(C2(O)C(=O)N(Cc3ccccc3)c3ccccc32)CO1 (stereo unspecified)	0%	nt	nt	-16	10%
O=C(Nc1cc(Cl)cc(Cl)c1)Nc1cnccn1	-14%	nt	nt	-38	1%
Cc1cccc(N2CCN(CC(=O)Nc3ccc(S(=O)(=O)N4CCOCC4)cc3)CC2)c1C	-1%	nt	nt	-67*	-17%
CCN(CC)S(=O)(=O)c1csc(C(=O)NCc2ccccc2)c1	-10%	nt	nt	-71*	2%
CN(C)N=C1c2cc(S(=O)(=O)N(C)C)ccc2-c2ccc(S(=O)(=O)N(C)C)cc21	2%	nt	nt	0	-8%
CC(C)(C)c1ccc(NC(=O)N2CCN(c3ccc([N+](=O)[O-])cn3)CC2)cc1	-5%	i	-12%	-94*	3%
Cc1ccc(OCC(O)Cn2c(N3CCCCC3)nc3c2c(=O)[nH]c(=O)n3C)cc1C (stereo unspecified)	7%	nt	nt	-5	1%
COc1ccc(OC)c(C2CC(=O)N3CN(c4ccccc4F)CSC3=C2C#N)c1 (stereo unspecified)	-9%	-2%	-16%	6	?
O=C(CSc1nnc(-c2cccnc2)n1Cc1ccco1)Nc1nc(-c2ccc(F)cc2)cs1	3%	nt	nt	-74*	-6%
OCc1ccc(-c2ccc3nccn3c2)cc1	nt	11%	3%	24	2%
CC(C(=O)NCc1ccc(Cl)cc1)n1ccc2cc(S(=O)(=O)N3CCCC3)ccc21 (stereo unspecified)	nt	-22%	-23%	-24	0%
CCCn1nnc(NC(=S)NC(=O)Cc2ccccc2)n1	0%	2.2µM*	?	31	-8%
COc1cc(C(=O)NC2CCN(C)CC2)ccc1Nc1ncc2c(n1)N(Cc1ccccc1)CCC(=O)N2C	nt	-18%	?	-76*	-6%
O=C1N[C@@H](Cc2ccccc2)C(=O)N2[C@H]3Nc4ccccc4[C@@]3([C@]34C[C@H]5C(=O)N[C@@H](Cc6ccccc6)C(=O)N5[C@H]3Nc3ccccc34)C[C@@H]12	nt	?	-26%	nt	-6%

Screening data as filed in PubChem.
